In all, about 33,000 sequences were measured (“e-score”: median about -0.038, highest 2% from about 0.33 on). Many of the other results were omitted from the sample, so the highest values are more common in it than they were.
Target: T1, GST-Rok-C97-191 (Bacillus subtilis subsp. subtilis str. …, UniProt O34857 97-191)
T1 sequence: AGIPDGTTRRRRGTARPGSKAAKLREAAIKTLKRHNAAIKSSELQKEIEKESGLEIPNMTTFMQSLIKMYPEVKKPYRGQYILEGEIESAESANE
Test: protein binding microarray; Rok is a gene silencer of Bacillus subtilis; high values mean tight binding
Conditions: protein: recombinant; tags: GST (pTH5325, pDEST15-Magic modified); dsDNA, one strand shown
Method in brief: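 Each has a 25-mer constant primer and a 35-mer variable part from a de Bruijn sequence of order 10, covering every non-palindromic 8-mer at least 32 times (palindromic 16). Preference for each 8-mer is given as a rank-based, unitless enrichment score (E-score). Its range runs from 0.5 (most favored) to −0.5 (most disfavored).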

Going from CCTATAAG to CAACGGTA, the binding signal rises from 0.0895 E-score to 0.207 E-score.

Compared with GGATGAAC, AAGCCTCA is lower in binding signal: 0.0137 E-score for the first, -0.158 E-score for the second.

First: AAAGCGAG
Second: CATGCCCC
The binding signal of the first is higher: -0.169 E-score for the first, -0.186 E-score for the second.

Going from TGCCGAAA to CAAATGGC, the binding signal rises from -0.0675 E-score to 0.0931 E-score.

Going from CAGAACTA to TAGAAATA, the binding signal rises from 0.309 E-score to 0.416 E-score.

Going from CAGAAATA to TAGAACTA, the binding signal rises from 0.254 E-score to 0.368 E-score.

First: GAGAAATC
Second: GAGAAAAA
The binding signal of the first is lower: 0.0248 E-score for the first, 0.0631 E-score for the second.

Going from GAGAAATA to GAGAACTA, the binding signal falls from 0.345 E-score to 0.242 E-score.

First: AAGAAATA
Second: CATTCCGA
The binding signal of the first is higher: 0.145 E-score for the first, -0.0936 E-score for the second.

First: CGTTTACC
Second: ACTATTCT
The binding signal of the first is lower: -0.0458 E-score for the first, 0.217 E-score for the second.

Compared with GCCATTTA, GAATCGCA is higher in binding signal: -0.19 E-score for the first, -0.139 E-score for the second.

First: GAGAATGA
Second: CCGTTTAA
The binding signal of the first is higher: 0.00699 E-score for the first, -0.0736 E-score for the second.

First: TAAAAGGA
Second: CAAAACTA
The binding signal of the first is lower: -0.0824 E-score for the first, 0.401 E-score for the second.

Compared with ACAAACTG, ACAAACTC is lower in binding signal: 0.0787 E-score for the first, 0.00994 E-score for the second.

Going from TAAAACAA to TAAAACTA, the binding signal rises from 0.0349 E-score to 0.334 E-score.

Compared with AAAAACTA, ACAAACTA is lower in binding signal: 0.426 E-score for the first, 0.382 E-score for the second.

Compared with AAAAACTT, CAAAACTC is higher in binding signal: -0.191 E-score for the first, 0.162 E-score for the second.

Going from TAAAACGA to AAAAACTC, the binding signal rises from 0.027 E-score to 0.113 E-score.

Going from CAAAACAA to GAGGCTGA, the binding signal falls from -0.0275 E-score to -0.165 E-score.

First: ACCGCAAG
Second: ACGAACTA
The binding signal of the first is lower: -0.109 E-score for the first, 0.311 E-score for the second.

First: CCAACTAA
Second: ACGCTAAG
The binding signal of the first is higher: 0.16 E-score for the first, 0.0377 E-score for the second.

Compared with CGAAGCTA, CTCGGAGC is lower in binding signal: 0.0414 E-score for the first, 0.0375 E-score for the second.

Going from GAAAACCA to CCAAACCA, the binding signal rises from -0.143 E-score to -0.102 E-score.

Compared with CCAAACTC, GCAAACAA is lower in binding signal: -0.0249 E-score for the first, -0.173 E-score for the second.

First: GAAAACTC
Second: GCAAACTA
The binding signal of the first is lower: -0.0271 E-score for the first, 0.385 E-score for the second.

First: CCAAACTA
Second: GAAAACTA
The binding signal of the first is higher: 0.376 E-score for the first, 0.336 E-score for the second.

First: GCAAACCA
Second: GTTACAGA
The binding signal of the first is lower: -0.0828 E-score for the first, 0.21 E-score for the second.

Going from TGCGCGCA to TAGGGGGA, the binding signal falls from 0.0584 E-score to -0.143 E-score.

Compared with ACAGTTGA, CCAGCGTC is lower in binding signal: 0.152 E-score for the first, -0.163 E-score for the second.

Going from GATAGAAA to GATAGAAC, the binding signal falls from 0.333 E-score to 0.289 E-score.

Compared with CATAGAAA, TATAGAAA is higher in binding signal: 0.105 E-score for the first, 0.397 E-score for the second.

Compared with AATAGAAT, TATAGACA is lower in binding signal: 0.318 E-score for the first, 0.00807 E-score for the second.

Going from GATAGACA to AATAGAAA, the binding signal rises from 0.058 E-score to 0.388 E-score.

Going from AATAGAAC to ACAAACCG, the binding signal falls from 0.151 E-score to -0.027 E-score.

Compared with TCATTCCA, GCATCCAA is lower in binding signal: -0.0328 E-score for the first, -0.0621 E-score for the second.

Compared with GATAGAGA, AATACAGG is lower in binding signal: 0.104 E-score for the first, -0.0587 E-score for the second.

Compared with GACCCAAC, AGAAGCGA is higher in binding signal: -0.142 E-score for the first, -0.104 E-score for the second.

First: GGGCATAC
Second: AATCGACC
The binding signal of the first is lower: -0.0596 E-score for the first, -0.0453 E-score for the second.

First: GCTACTCA
Second: AAACTCTT
The binding signal of the first is lower: 0.0267 E-score for the first, 0.063 E-score for the second.

Going from AAACTAAG to AAACTATT, the binding signal rises from 0.251 E-score to 0.448 E-score.

Compared with AAACTAAT, CAACTATA is lower in binding signal: 0.36 E-score for the first, 0.277 E-score for the second.

First: AAACTATA
Second: GAACTATA
The binding signal of the first is higher: 0.398 E-score for the first, 0.29 E-score for the second.

Going from AAACTAAC to CAACTATC, the binding signal falls from 0.308 E-score to 0.156 E-score.

Compared with AAACTATC, GAACTATC is lower in binding signal: 0.36 E-score for the first, 0.261 E-score for the second.

Going from AAACTATG to AAACAGTC, the binding signal falls from 0.229 E-score to -0.0408 E-score.

Compared with GCGCCGGA, ATTTAAAA is higher in binding signal: -0.0972 E-score for the first, -0.0263 E-score for the second.

First: GAAGCGTC
Second: ATTATTCA
The binding signal of the first is lower: -0.188 E-score for the first, 0.199 E-score for the second.

Going from CTAGATCA to ATTACAGC, the binding signal rises from 0.199 E-score to 0.215 E-score.

Going from TAACTATA to AAACTAAA, the binding signal falls from 0.347 E-score to 0.296 E-score.

Compared with TAACTAAA, CAGAGAGA is lower in binding signal: 0.23 E-score for the first, -0.071 E-score for the second.

Going from CTTTAGGC to CTAGAAAC, the binding signal rises from -0.0933 E-score to 0.34 E-score.

First: GTAGAAAA
Second: CTAGAAAG
The binding signal of the first is higher: 0.384 E-score for the first, 0.113 E-score for the second.

Compared with GAAGAAAC, TTAGAAAA is higher in binding signal: 0.108 E-score for the first, 0.263 E-score for the second.

First: CAAGAAAC
Second: GTAGAAAC
The binding signal of the first is lower: 0.224 E-score for the first, 0.435 E-score for the second.

First: CTAGAAAA
Second: GCAGAAAC
The binding signal of the first is higher: 0.312 E-score for the first, -0.0283 E-score for the second.

Going from TCAGCCCA to TGCCAACA, the binding signal rises from -0.191 E-score to 0.0271 E-score.

Going from AGAGGTAA to CGGCAAAC, the binding signal rises from 0.149 E-score to 0.168 E-score.

First: AGCGCCGG
Second: ACTATACG
The binding signal of the first is lower: -0.146 E-score for the first, 0.0223 E-score for the second.

Going from CTTATACA to ATTATACG, the binding signal rises from 0.263 E-score to 0.388 E-score.

First: GTTATACA
Second: ATTATACC
The binding signal of the first is higher: 0.253 E-score for the first, 0.228 E-score for the second.

Going from ATTATACA to GTACTGCA, the binding signal falls from 0.333 E-score to 0.119 E-score.

Going from AGAATGCG to ATAGGGAC, the binding signal falls from 0.105 E-score to -0.176 E-score.

Going from CACGATCA to AACCCCTG, the binding signal falls from -0.0988 E-score to -0.151 E-score.

Going from GTCTGACA to GATATACA, the binding signal rises from -0.163 E-score to 0.175 E-score.

Compared with ACTATACA, TATATACA is higher in binding signal: 0.302 E-score for the first, 0.402 E-score for the second.

Going from AACATACT to TACATACA, the binding signal rises from 0.0962 E-score to 0.253 E-score.

Going from AATATACA to AATACACA, the binding signal falls from 0.394 E-score to 0.173 E-score.

First: CATATACC
Second: CATATACA
The binding signal of the first is higher: 0.222 E-score for the first, 0.22 E-score for the second.

First: GATATACC
Second: AACATACA
The binding signal of the first is lower: 0.153 E-score for the first, 0.343 E-score for the second.

Going from AATATACC to ACAACTTG, the binding signal falls from 0.353 E-score to 0.173 E-score.

First: ACGTGGCA
Second: CTTAGCGC
The binding signal of the first is lower: -0.0377 E-score for the first, 0.0409 E-score for the second.

Going from GAGCTAGC to ACCCGTTG, the binding signal falls from 0.0567 E-score to -0.159 E-score.

Compared with TGTTAAAA, AATTGCGG is higher in binding signal: -0.0158 E-score for the first, 0.0377 E-score for the second.

Compared with TACCGGAA, ACAGGCGT is lower in binding signal: -0.0058 E-score for the first, -0.077 E-score for the second.

Compared with AATATACT, ACTATACT is lower in binding signal: 0.367 E-score for the first, 0.0926 E-score for the second.

Going from AGTATACA to TGTATACA, the binding signal rises from 0.178 E-score to 0.37 E-score.

Going from GGTATACA to AATATACG, the binding signal rises from 0.15 E-score to 0.225 E-score.

Compared with GAAAGTGC, GTACCAAC is higher in binding signal: -0.0315 E-score for the first, 0.0505 E-score for the second.

First: CAGGCGAC
Second: CGTTTATC
The binding signal of the first is lower: -0.00727 E-score for the first, 0.231 E-score for the second.

Compared with GGCAGTTA, CACAAGTG is lower in binding signal: 0.0872 E-score for the first, -0.00102 E-score for the second.

First: CAGACTAA
Second: ACCTCACT
The binding signal of the first is lower: -0.0795 E-score for the first, -0.0237 E-score for the second.

Going from TCAGCCGA to AATATAAT, the binding signal rises from -0.0187 E-score to 0.23 E-score.

Going from TATAAAAA to CATATAAA, the binding signal falls from 0.244 E-score to 0.138 E-score.

Compared with GATATAAC, AATATAAA is higher in binding signal: 0.297 E-score for the first, 0.361 E-score for the second.

Compared with GATAAAAA, TATATAAA is higher in binding signal: 0.234 E-score for the first, 0.394 E-score for the second.

Going from AATATAAC to GATATAAA, the binding signal rises from 0.205 E-score to 0.34 E-score.
